From ChEMBL document CHEMBL4513216, “Probing the Open Global Health Chemical Diversity Library for Multistage-Active Starting Points for Next-Generation Antimalarials” (ACS Infect Dis, 2020)
The whole screen tested about 69,000 compounds, of which about 8,600 (12%) showed an effect of 50% or more. Only a selection was taken, and strong results are over-represented in it overall.

Test system: Plasmodium berghei
Experiment: Screen against P. berghei liver stage (PbLuc), transformed with Luciferase, at 10uM
Format: functional, HepG2
Settings: tested at 10 uM

Q: Which INHIBITION does the source give for `CN1CCN(C(=O)N2C[C@@H]3CC[C@H]2CN(Cc2ccccc2)C3)CC1` here?
A: 30.9%

Q: `CC[C@@H](Cn1ncc2ccccc2c1=O)NC(=O)c1cnc(C)cn1` was tested. Which INHIBITION did it give?
A: -20.6%

Q: For `O=C(CN1CCN(CC(O)C2CC2)CC1)NCc1ccc(F)cc1` (stereo not drawn), which INHIBITION is on record?
A: 1.58%

Q: How did the INHIBITION turn out when `O=C(Nc1cccnc1)[C@H]1C[C@H]2CN(S(=O)(=O)C3CC3)C[C@@H]1O2` was run?
A: 48.6%

Q: `O=C(C[C@@H]1COC[C@H]2CN(C3CCOCC3)C[C@@H]12)Nc1cnccn1` was tested. Which INHIBITION did it give?
A: 42.5%

Q: Which INHIBITION does the source give for `COc1ccc(NC(=O)N2CCN(CCSc3ccccc3)CC2)cc1` here?
A: -28.15%

Q: Which INHIBITION does the source give for `NC(=O)COc1ccc(CNCc2ccc(F)cc2F)cc1` here?
A: 6.8%

Q: Which INHIBITION does the source give for `O=C(c1cnccn1)N1C[C@@H]2[C@@H](C1)OCC(=O)N2CC1CCCC1` here?
A: 91.9%

Q: How did the INHIBITION turn out when `CNC(=O)CN1CC[C@H]2CN(C(=O)c3cc[nH]n3)C[C@H]2C1` was run?
A: 41.1%

Q: `CCN(CC)C(=O)N1CCN(CCc2ccncc2)CC1` was tested. Which INHIBITION did it give?
A: 15.5%

Q: For `Cc1ncsc1CN(C)Cc1cc2c(cc1OC(F)F)OCO2`, which INHIBITION is on record?
A: 34.9%

Q: With `c1cc(CN2CCC[C@@H](Cn3nnc(-c4cnccn4)n3)C2)ccn1` as the molecule, how does the INHIBITION read?
A: 18.285%

Q: For `CCN1CCN(C(=O)Cn2nc(C(F)(F)F)c(Br)c2C2CC2)CC1`, which INHIBITION is on record?
A: 30.8%

Q: `CCc1n[nH]c(C2CN(C(=O)c3ccc4c(c3)CCCC4)CCO2)n1` (stereo not drawn) was tested. Which INHIBITION did it give?
A: -43.6%

Q: For `Cc1nc(C)n(CC2CCCCN2Cc2cnc(C)s2)n1` (stereo not drawn), which INHIBITION is on record?
A: 30.6%

Q: How did the INHIBITION turn out when `COc1ccc(CN(Cc2cccnc2)CC2CCCO2)c(OC)c1` (stereo not drawn) was run?
A: 22.2%

Q: Which INHIBITION does the source give for `Cc1cc(C)n(CC2CCCN2CCC(=O)Nc2cc(C)on2)n1` (stereo not drawn) here?
A: 11.4%

Q: For `NC(=O)c1ccccc1-n1cc(-c2cccc(C(=O)O)c2)cn1`, which INHIBITION is on record?
A: 71.5%

Q: How did the INHIBITION turn out when `COCCN(C)c1ccc(NCc2cccnc2)nc1` was run?
A: 15.1%

Q: Which INHIBITION does the source give for `CNC(=O)C(C)(C)N1CCC[C@H]1C(=O)NCCN(C)C` here?
A: 49.4%

Q: `O[C@@H]1CN(Cc2cccnc2)C[C@H]1Oc1ccccc1` was tested. Which INHIBITION did it give?
A: 26.8%

Q: `c1cnnc(N2CCCC(NCc3cn4ccccc4n3)C2)c1` (stereo not drawn) was tested. Which INHIBITION did it give?
A: 27.9%

Q: For `Cn1cncc1-c1nnc([C@H]2CCN(Cc3ncc[nH]3)C2)o1`, which INHIBITION is on record?
A: 69.6%

Q: How did the INHIBITION turn out when `CC(C)c1nn(C)c(N(C)C)c1CNCc1ccc(N(C)C)nc1` was run?
A: 13.5%

Q: For `COc1ccc(C[C@H]2CN(C3CCOCC3)CC[C@H]2OCC2CC2)cc1`, which INHIBITION is on record?
A: -24.5%

Q: How did the INHIBITION turn out when `CC1c2ncc(Cn3cccn3)n2CCN1S(C)(=O)=O` (stereo not drawn) was run?
A: 43%

Q: `O=C(c1ccccc1)N1CCC2(CC1)CNc1c(F)cccc12` was tested. Which INHIBITION did it give?
A: 60.3%

Q: With `Cc1ccccc1-c1cc(NC(=O)Cn2ccccc2=O)n(C)n1` as the molecule, how does the INHIBITION read?
A: -3.94%

Q: `Cc1nc(CN2CCCC2c2[nH]ncc2C(=O)N(C)C)cs1` (stereo not drawn) was tested. Which INHIBITION did it give?
A: 8.53%

Q: `Cc1csc(NC(=O)c2cnc(C3CCCN(C)C3)cn2)n1` (stereo not drawn) was tested. Which INHIBITION did it give?
A: 71.3%

Q: For `Cc1cc(NC(=O)C(c2cccc(F)c2)N2CCOCC2)ccn1` (stereo not drawn), which INHIBITION is on record?
A: 41.1%

Q: With `c1ccc(CN2CCC(NCCSc3ncn[nH]3)C2)cc1` (stereo not drawn) as the molecule, how does the INHIBITION read?
A: 42.3%

Q: With `Cc1cnn(CCC(=O)N2CCN(c3nc(C)cs3)CC2)c1` as the molecule, how does the INHIBITION read?
A: 62.8%

Q: For `Cc1ccccc1Cn1cnc2oc(C)c(C(=O)O)c2c1=O`, which INHIBITION is on record?
A: 0.348%

Q: `CC(C)CNC(=O)Cc1cnc(-n2cccc2)s1` was tested. Which INHIBITION did it give?
A: 28.3%

Q: `CN(Cc1cccnc1)[C@@H]1CN(C(=O)c2ccco2)[C@@H]2CCCO[C@H]12` was tested. Which INHIBITION did it give?
A: 3.17%

Q: Which INHIBITION does the source give for `N#Cc1ccccc1CN(CC(N)=O)C1CCCC1` here?
A: 20.9%

Q: `COC(C)(C)CNC(=O)N1CCCC1c1c(C)n[nH]c1C` (stereo not drawn) was tested. Which INHIBITION did it give?
A: 82.2%

Q: How did the INHIBITION turn out when `Cc1ccc(C(C)N(C)Cc2nc3c(cnn3C)c(=O)[nH]2)cc1` (stereo not drawn) was run?
A: 52.1%

Q: For `c1coc(-c2nc(CN3CCCC(Cn4cncn4)C3)cs2)c1` (stereo not drawn), which INHIBITION is on record?
A: 16.8%

Q: For `CNC(=O)C1CN(C)CCN(CCCOc2ccccc2F)C1` (stereo not drawn), which INHIBITION is on record?
A: 8.72%

Q: `Cc1nccn1C1CCCN(C(=O)c2ccnc(-n3ccnc3)c2)C1` (stereo not drawn) was tested. Which INHIBITION did it give?
A: 18.2%

Q: For `Cc1nc(CN2CCCN(CC(=O)N(C)CCC#N)CC2)no1`, which INHIBITION is on record?
A: 36.5%

Q: For `Cc1ccc(OCC(O)COC2CCOCC2)c(Cl)c1` (stereo not drawn), which INHIBITION is on record?
A: 71.3%

Q: How did the INHIBITION turn out when `Cc1cnn(CC2CCCN2C(=O)CCc2cscn2)c1` (stereo not drawn) was run?
A: 19.965%

Q: How did the INHIBITION turn out when `O=C(Cc1ccccn1)N1C[C@@H](Oc2cccnc2)[C@H]2OCCC[C@H]21` was run?
A: 5.04%

Q: `CCc1nc(CCNC(=O)Nc2ccc(C(=O)NC)cc2C)cs1` was tested. Which INHIBITION did it give?
A: 1.28%

Q: How did the INHIBITION turn out when `Cc1ccc(C(=O)NCCS(=O)(=O)N2CCSCC2)n1C` was run?
A: -28.9%

Q: `Cc1ccc(N2CCCC3(COCCN(c4nccs4)C3)C2)nn1` (stereo not drawn) was tested. Which INHIBITION did it give?
A: -8.19%

Q: How did the INHIBITION turn out when `CN(C)CCN1C(=O)CC[C@@H]2[C@H]1CCN2C(=O)c1ccc(C#N)cc1` was run?
A: 70.4%

Q: Which INHIBITION does the source give for `Cn1c(CCC(=O)N2CCCC3(CNC(=O)O3)C2)nc2cccnc21` (stereo not drawn) here?
A: 22.5%

Q: How did the INHIBITION turn out when `COc1cc2c(c(OC)c1OC)CCN(CCn1nc(C)cc1C)CC2` was run?
A: 36.3%

Q: How did the INHIBITION turn out when `NS(=O)(=O)CCCC(=O)N1CCC2(CC1)c1ccccc1CC2O` (stereo not drawn) was run?
A: -38.8%
